# Reference: ChEMBL document CHEMBL3988442, “University of Dundee, Small-Polar-MMV Screening Library” (2021)
# Out of some 48,000 compounds screened, about 13,000 (27%) showed an effect of 50% or more. The list shows a part of the results.
# Test system: Wolbachia pipientis
# Experiment: Anti-Wolbachia Cell-Based Screen
# Type: functional
# Set-up: scale not given: in the data most compounds retested in dose-response had high values
# Settings: 5 µM
row,Compound,Percent Effect [%]
1,CCOCC1CC2(CCN(Cc3ccccn3)CC2)CO1 (stereo unspecified),-6.984
2,CCN(CC)Cc1cn2c(n1)CN(C1CCOC1)CC2.O=C(O)C(F)(F)F.O=C(O)C(F)(F)F (stereo unspecified),96.5
3,O=C(CCNS(=O)(=O)c1cccnc1)N1CCCCC1,-5.593
4,COc1ccc2c(c1)C(=O)CC1(CCN(Cc3ccc(F)cc3)CC1)O2,107.4
5,Cc1nc2c(c(NCc3nc4ccccc4s3)n1)CCNCC2,4.643
6,CCN(C)C(=O)CCC(=O)c1cccs1,14.3
7,Cc1ccc(C)c2c(C)c(C(=O)NCC[S+](C)[O-])[nH]c12 (stereo unspecified),91.32
8,Cc1nc(N2CCCCC2)ncc1-c1cc(=O)[nH]c(N2CCCC2)n1,-11.82
9,O=C(c1cc[nH]n1)N1CCC(Nc2cccnn2)CC1,4.355
10,O=S(=O)(Cc1cccc(F)c1)NCC(O)Cc1ccccc1 (stereo unspecified),13.38
11,Cn1cnc2c1CCN(CC(=O)N(Cc1ccsc1)C1CC1)C2,-10.64
12,O=C(c1ccc(S(=O)(=O)NCC(F)F)cc1)N1C[C@H]2CNC[C@H]2C1,19.64
13,Cn1cc(C2CCCN2C(=O)c2cn(-c3ccccc3)nn2)cn1 (stereo unspecified),82.94
14,Cc1nc(CN(C)C2CCN(Cc3cccc(F)c3)C2)no1 (stereo unspecified),130.9
15,O=C(c1ccc[nH]1)N1CCCn2c(nnc2Cn2cccn2)C1,88.61
16,CCc1c(C(=O)N2CCC3(CC(=O)NC3=O)C2)csc1C (stereo unspecified),4.433
17,COC(C)c1cccc(NCc2cccc(O)c2)c1 (stereo unspecified),1.439
18,Cc1noc(C)c1CN1CC[C@H]2OCC[C@@H](C(=O)NCC3CC3)[C@H]2C1.O=C(O)C(F)(F)F,-0.6103
19,CS(=O)(=O)NC1CCN(C(=O)CCn2cccn2)CC1,-7.028
20,c1csc(CCC2CCCCN2Cc2noc(C3CC3)n2)c1 (stereo unspecified),94.56
21,CN(Cc1cccnc1)Cc1cn2c(n1)CN(C1CCOC1)CC2.O=C(O)C(F)(F)F.O=C(O)C(F)(F)F.O=C(O)C(F)(F)F (stereo unspecified),86.19
22,COc1ccc(Cc2nnc(SC)o2)cc1OC,-1.582
23,Cc1ccsc1CNC(=O)Nc1ccn(CCN2CCOCC2)n1,-52.79
24,CC(c1cccc(-c2nccn2CCc2cn[nH]c2)c1)N(C)C (stereo unspecified),8.832
25,COCCN1CCC2(CCN(Cc3cccs3)CC2)C1=O.O=C(O)C(F)(F)F,6.379
26,CC(=O)N1CC2(CCN(C(=O)CO)CC2)c2cc(C)ccc21,-15.84

row,Compound,Percent Effect [%]
1,Cc1ccc(-c2noc(CN3CCOC(CN(C)C)C3)n2)cc1F (stereo unspecified),-11.04
2,Cc1nc(CN(C)C2CCCN(c3ccccc3)C2)no1 (stereo unspecified),85.51
3,CCOc1ccc(CC(CNC(=O)c2ccc(C)s2)C(N)=O)cc1 (stereo unspecified),-16.33
4,Cc1cnc(N2CCCC(c3ccccc3)C2)nc1-c1ccnn1C (stereo unspecified),-17.82
5,CCNc1nc(C)c(C(=O)N(C)Cc2nc(-c3ccncc3)no2)s1,-39.74
6,CN(C)CCO[C@H]1CN(Cc2ccoc2)[C@@H]2COC[C@H]12.O=C(O)C(F)(F)F.O=C(O)C(F)(F)F,-9.926
7,CCOCCC(=O)Nc1cc(C)cnc1OC,1.473
8,Cc1oncc1C(=O)N1CC[C@H]2CO[C@H](CN3CCCC3)[C@H]2C1,2.112
9,Cc1ccc2c(c1)SCC(=O)N2Cc1noc(C2CC2)n1,92.98
10,CC(=O)NCC1CN(c2ccc3c(Cl)ccnc3c2F)CCO1 (stereo unspecified),-19.58
11,CO[C@H]1CN(Cc2ccccc2F)C[C@@]12CCCO2,78.59
12,CS(=O)(=O)CCNC(=O)C1(c2cccc(Cl)c2)CCCCC1,4.174
13,CCn1ccnc1CN1CCCN(CC2CC2)C(C(C)C)C1 (stereo unspecified),-2.193
14,CN(C)S(=O)(=O)N1CC[C@@H]2CN(Cc3cnn(C)c3)C[C@@H]2C1,-2.262
15,Cc1ccc(-c2nc3c([nH]2)CCNC3C(=O)O)c2cccnc12 (stereo unspecified),-6.719
16,Clc1ccccc1-c1nnc(CSCCN2CCOCC2)o1,-8.486
17,COc1ccc(CC2(C(=O)O)CCN(c3nc(C)ncc3C)CC2)cc1,-10.05
18,O=C(CCNCc1cccc(O)c1)N1CCc2sccc2C1,2.464
19,CCc1nccn1C1CCCN(C(=O)CCCc2ccccn2)C1 (stereo unspecified),115.4
20,CNc1ncc(CN2CCCC2c2[nH]ncc2C(=O)N(C)C)cn1 (stereo unspecified),118.3
21,CN1CCCC[C@@H]2[C@H]1[C@@H](c1ccccc1)CCN2C(=O)c1ccccc1,-7.424
22,NC(=O)COc1ccc(CN2CC[C@@]3(O)CCCC[C@H]3C2)cc1Cl,11.68
23,CCN(C(=O)NCCc1ccccc1Cl)C(C)CS(C)(=O)=O (stereo unspecified),-2.563
24,CC(C)C(NC(=O)N1CCN(c2ccc(Cl)cc2)CC1)C(=O)NC1CC1 (stereo unspecified),0.3878
25,Cc1ccc(CNCCCNS(C)(=O)=O)c(Br)c1,3.842
